Hits are enriched below; roughly 19% of the tested compounds scored in any of these assays.
HepG2 tox = HepG2 cytotoxicity, counter-screen for TGF-b inhibitors; actives 0.76% (n = 410,000); Potency, µM (series often up to 46.1 µM), actives largely listed as cytotoxic; HepG2 CAGA-GFP viability, ATP luminescence, 18 h
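HepG2 CAGA-GFP cells (1000/well, DMEM with 1% FBS) received compound, then TGF-beta at 500 pg/mL final, and were incubated 18 hours at 37 degrees C. Viability was read by CellTiter-Glo luminescence. Media-only wells were set as complete cell-killing and DMSO as no toxicity.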
DT40 TDP1 no CPT = qHTS for Inhibitors of human tyrosyl-DNA phosphodiesterase 1 (TDP1): qHTS in cells in absence of CPT; DT40 Tdp1-/- hTDP1 cells, no CPT, ATP luminescence, 48 h; Potency, µM (highest dose often 46.2 µM), most hits filed as inhibitors; actives 15% (n = 420,000); AID 686978, 2013; note: nearly all actives have a fitted effect of over 55% in size
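Stably hTDP1-transfected Tdp1-null chicken DT40 cells were treated with library compounds minus camptothecin and grown for at least 48 hr at 37 °C, after which cellular ATP was quantified by luminescence.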
IL-1B inflam inh = inhibitors of inflammasome signaling (IL-1 beta secretion) | THP-1 LPS/ATP IL-1B secretion, AlphaLISA, 16 h; active compounds read low | activity change, % at 57.5 µM | actives 4.7% (n = 360,000); in the data active = activity change below about -50%; inconclusive = mostly about -30% to -49%
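THP-1 cells pretreated 1 hr with compounds (up to 57.5 uM final), then stimulated with LPS (250 ng/mL final) plus ATP (1.25 mM final); secreted IL-1B measured by AlphaLISA after 16 hr, decreased signal indicating inhibition.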
TDP1 inh = TDP1 (human) enzyme inhibition | Q9NUW8 | recombinant TDP1, AlphaScreen DNA substrate cleavage | Potency, µM (titrated, usually from 130 µM), hits mostly inhibitors | actives 0.28% (n = 350,000); note: nearly all actives have a fitted effect of over 40% in size
Target sequence (Q9NUW8 whole entry, looked up): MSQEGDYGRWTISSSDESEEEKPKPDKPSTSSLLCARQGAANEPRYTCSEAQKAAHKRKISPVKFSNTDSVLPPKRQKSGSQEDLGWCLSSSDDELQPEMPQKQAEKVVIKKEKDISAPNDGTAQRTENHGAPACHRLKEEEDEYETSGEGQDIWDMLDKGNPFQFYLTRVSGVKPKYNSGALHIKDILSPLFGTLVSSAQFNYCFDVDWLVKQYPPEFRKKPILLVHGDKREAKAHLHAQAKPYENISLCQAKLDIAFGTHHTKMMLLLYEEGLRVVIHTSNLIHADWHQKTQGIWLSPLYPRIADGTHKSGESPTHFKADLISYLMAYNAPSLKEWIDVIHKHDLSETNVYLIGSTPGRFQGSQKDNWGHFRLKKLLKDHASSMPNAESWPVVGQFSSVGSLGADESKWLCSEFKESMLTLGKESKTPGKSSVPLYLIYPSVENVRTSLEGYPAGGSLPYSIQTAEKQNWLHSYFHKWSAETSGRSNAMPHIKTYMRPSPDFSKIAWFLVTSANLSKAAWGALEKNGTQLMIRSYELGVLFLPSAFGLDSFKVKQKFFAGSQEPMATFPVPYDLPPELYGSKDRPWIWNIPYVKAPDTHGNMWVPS
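Here, a 5' biotin and 3' phosphotyrosine-FITC DNA oligonucleotide reports Tdp1 activity: intact substrate bridges AlphaScreen beads, while cleavage leaves a 3' phosphate and drops signal. All incubations at room temperature.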
TDP1 cell CPT = growth inhibition of DT40 Tdp1-/-;hTDP1 cells with camptothecin (screen for TDP1 inhibitors); chicken DT40 Tdp1-/-;hTDP1 cells + 20 nM CPT, ATP luminescence, 48 h; Potency, µM (titrated, usually from 46.2 µM), usual class: inhibitors; actives 12% (n = 420,000); AID 686979; note: nearly all actives have a fitted effect of over 55% in size
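Chicken DT40 Tdp1-/- cells stably complemented with human TDP1 were seeded at 400 cells/well in medium containing 20 nM camptothecin, exposed to pin-transferred compounds, and grown at 37 °C for at least 48 hr. Viability was read as ATP luminescence.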
TGFb inhibitor = inhibitors of TGF-b signaling; HepG2 CAGA-GFP TGF-b/SMAD3 reporter, GFP fluorescence, 18 h; TGF-beta stimulated, 500 pg/mL final; actives 1.2% (n = 410,000); Potency, µM (titrated, usually from 46.1 µM), most hits filed as inhibitors; AID 588855; note: nearly all actives have a fitted effect of over 65% in size
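HEPG2 CAGA-GFP, 1000 cells/well; 2 h settle, 37 C; cpd via pin tool; TGF-b 500 pg/mL final; 18 h, 37 C; GFP imaging ex488/em500-530; %Activity normalised to -TGF-b and +DMSO controls; CRC fit, curve class.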
Hits are given with their value; - = inactive; ? = inconclusive; . = no result shown; [ ] = dose if it differs, or a comment. Unless noted, calls come from the whole dose curve; as a rule, active = well fitted curve in the direction sought with a large enough effect; inconclusive = small, poorly fitted or top-dose-only effect, or another doubt; inactive = no such curve, though single readings can be large; an effect the other way counts as inactive or inconclusive.

SMILES	HepG2 tox	DT40 TDP1 no CPT	IL-1B inflam inh	TDP1 inh	TDP1 cell CPT	TGFb inhibitor
CSc1ccc(CCNC(=O)c2ccc(-c3nc(COc4ccc(C)cc4)c(C)o3)cc2)cc1	-	-	.	-	-	-
CCn1c(SCC(=O)Nc2ccc(Cl)cc2)nc2nc3c(cc2c1=O)CCCC3	-	?	-64	-	?	-
O=C1CC(C(F)(F)C(F)(F)C(F)(F)F)=Nc2ccccc2N1	-	-	-	-	-	-
CC(CC(=O)Nc1ccc2c(c1)c(=O)n(C)n2Cc1ccc(Cl)cc1)C(F)(F)F (stereo unspecified)	-	9.2µM	-	.	?	-
CCc1ccc(N=C2NC(=O)/C(=C/c3cc(Br)c(OCC(=O)O)c(OC)c3)S2)cc1	-	-	-	-	-	-
CC1CCCCN1C(=O)C1CCN(c2nc(-c3ccccc3)nc3c2CCC3)CC1 (stereo unspecified)	-	15µM	-	-	21µM	-
CC(=O)N1CCN(S(=O)(=O)c2cccc(C(=O)OCc3cccc(F)c3)c2)CC1	-	23µM	-	-	?	-
CN1C(=O)/C(=C2\SC(N)=NC2=O)c2ccccc21	-	26µM	-	-	18µM	-
CC(C)C[C@H](N)c1nnc(S(=O)(=O)Cc2cccc(F)c2)o1	-	5.8µM	?	-	5.8µM	17.8µM
CC(C)C[C@@H](CN1CCC[C@H]1CN1C(=O)C(=O)NC[C@@H]1Cc1ccccc1)N1C[C@H](Cc2ccc(O)cc2)N(CC2CCCCCC2)C(=O)C1=O	.	23.1µM	-76.0	.	23.1µM	.
CC1CC(C)CN(C(=O)CCS(=O)(=O)c2ccc3c(c2)NC(=O)CS3)C1 (stereo unspecified)	-	?	-	-	?	-
Cc1ccc(-n2nc3ccc(NC(=O)/C=C/c4ccco4)cc3n2)cc1	-	?	-	.	20.6µM	-
C/C(CC(=O)NCCN1CCOCC1)=N\NC(=O)c1ccncc1	-	-	-	-	-	-
COc1ccc(NC(=S)N2CCC(C(=O)c3ccc(F)cc3)CC2)cc1	-	-	-	.	?	?
O=c1c2cccc3c2c(nn1CN1CCOCC1)-c1ccccc1-3	-	21µM	-	-	?	-
O=C(NNC(=O)C1CCN(Cc2cccc(F)c2)CC1)c1cccc(Cl)c1	-	?	-	-	-	-
CCOc1ccc2cc(C(=O)NCc3ccccc3)c(=N)oc2c1	-	?	-77	.	?	-
O=C(NCCc1ccccc1)c1ccc2c(c1)N(Cc1ccc(Cl)cc1)C(=O)c1ccccc1S2(=O)=O	-	23µM	.	-	15µM	-
CC(C)(C)OC(=O)[C@H](Cc1ccccc1)NC(=O)c1nc[nH]c1C(=O)NC1CCN(C(=O)OC(C)(C)C)CC1	-	16µM	-	-	23µM	?
CCc1nc2ccc(C(=O)NCCc3ccc(SC)cc3)cc2nc1CC	-	?	.	-	?	-
COc1cc2nc(CN3CCC(C(O)(c4ccccc4)c4ccccc4)CC3)[nH]c(=O)c2cc1OC	-	18µM	-	-	?	-
Cc1ncsc1CCOC(=O)C12CC3CC(CC(C3)C1)C2	-	-	-	-	-	-
Cc1ccc2[nH]c3c(=O)n(CC(=O)N4CCN(c5ccccc5F)CC4)ncc3c2c1	-	-	.	-	-	-
CCN1CCN(c2ccc(S(=O)(=O)N3CCCCC3)cc2NC(=O)/C=C/c2ccc(OC)c(OC)c2)CC1	-	?	-	.	?	-
CCc1nccn1CCC(=O)N1CCCC(N2CCN(c3cccc(Cl)c3)CC2)C1 (stereo unspecified)	-	-	-	-	-	-
SMILES	HepG2 tox	DT40 TDP1 no CPT	IL-1B inflam inh	TDP1 inh	TDP1 cell CPT	TGFb inhibitor
COc1ccc(N(CC(=O)Nc2cccc(N(C)S(C)(=O)=O)c2)S(=O)(=O)c2ccccc2)cc1Cl	-	21µM	-	-	10µM	?
COc1ccc(-c2nnc(-c3cc(OC)c(OC)c(OC)c3)o2)cc1OC	-	15µM	.	-	15µM	-
Nc1c(N=O)c(=O)[nH]c(=O)n1-c1ccccc1	-	-	-	.	-	-
O=C(OCC(=O)N1N=C(c2ccc(Cl)cc2)CC1c1ccco1)c1ccco1 (stereo unspecified)	-	?	-	-	-	-
Cc1ccc(NC(=O)c2ncn(CCCNCC3CCCCC3)n2)cc1C	-	20.6µM	?	.	?	-
COc1cc(C(=O)Nc2nc3ccc(C)cc3s2)ccc1OCc1c(C)noc1C	-	18µM	-	-	18µM	-
Cc1cccc(Nc2nc(N)c([N+](=O)[O-])c(NCCO)n2)c1	-	?	-	-	?	-
CCOC(=O)c1c(NC(=O)c2ccncc2)sc(C)c1C	-	?	-	-	?	-
CC[C@]12c3[nH]c4ccccc4c3CCN1C(=O)C(CC(=O)NCc1cccc(C(F)(F)F)c1)C[C@@H]2C(=O)N1CCN(C(=O)c2ccco2)CC1 (stereo partly specified)	-	?	-52	-	18µM	-
CCc1noc(C)c1C(=O)Nc1nc2ccc(S(C)(=O)=O)cc2s1	-	?	-	-	?	-
CCOc1ccccc1NC(=O)CSC1=NN2CCCC(=O)N=C2S1	-	?	-	-	-	-
NS(=O)(=O)c1ccc(NC(=O)C2Cc3ccccc3N2C(=O)c2ccccc2)cc1 (stereo unspecified)	-	-	.	-	-	-
COc1ccc(CCNC(=O)c2cc(-c3ccc(C)cc3)nc3n[nH]c(-c4ccc(F)cc4)c23)cc1OC	-	-	.	-	-	-
COc1ccc(CCNC(=O)CCCn2nc(C)c3sc4ccccc4c3c2=O)c(OC)c1	-	?	.	-	23µM	-
CCc1cc2c(=O)n(CCCOC)c(SCC(=O)Nc3oc(C)c4c(C)n[nH]c(=O)c34)nc2s1	-	-	-	-	-	-
O=C(Nc1nc2c(F)cc(F)cc2s1)c1ccc([N+](=O)[O-])o1	-	10.3µM	-	.	14.6µM	-
C[C@H](NC(=O)c1nc[nH]c1C(=O)NC1CCN(C(=O)OC(C)(C)C)CC1)C(=O)OC(C)(C)C	-	?	-	-	18µM	-
CCc1nnc(NC(=O)C2CCN(C(=O)c3ccco3)CC2)s1	-	-	-	.	-	-
COc1cc(Cn2c3ccc(NC(=S)NCc4ccc(C)cc4)cc3c(=O)n2C)ccc1F	-	20.6µM	-	.	?	?
